The source of these data is PubChem BioAssay AID2401 (Southern Research Specialized Biocontainment Screening …, 2010).

Structures are written as SMILES. Out of some 2,200 compounds screened, about 530 (24%) were called active.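 The calls were made as follows: active = inhibition above a set limit at one or more concentrations of the dose series; inactive = inhibition under that limit at every dose.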 A selection follows. Entries with a potency or affinity are not part of this list.

This experiment can be described thus: nmpC-GFP reporter counter-screen in S. Typhimurium, dose response, counter-screen for PhoP regulon inhibitor project, Salmonella Typhimurium, GFP fluorescence (AID 2401).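 Also: S. typhimurium with Mg-insensitive nmpC-GFP reporter grown at 10 µM Mg2+; drop in reporter fluorescence reflects general culture growth inhibition.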 The note with it: 4 h; series mostly up to 150 µM. (The purpose of a counterscreen is to sort out artefacts and off-target activity.)
As to `COC(=O)Cc1c(O)ccn(Cc2ccc(F)cc2)c1=O`, the compound was called inactive.
As for `O=C(O)Cn1cc(C(=O)c2ccco2)c2ccccc21`, the entry is “inactive”; as for `CCn1cc(C(=O)O)c(=O)c2cc(OC)ccc21`, “inactive”.
For `O=C(Nc1ccc(NC(=O)C23CC4CC(CC(C4)C2)C3)cn1)c1ccco1`, the compound was classed as inactive.
The entry for `Oc1ccc(-c2n[nH]c(=S)n2-c2ccc3c(c2)OCCO3)c(O)c1` is “inactive”; for `Nn1c(COc2cccc(Br)c2)nnc1SCC(=O)N1CCc2ccccc2C1` it is “inactive”.
As for `c1ccc2c(C3=NNC(=NC4CC4)SC3)c[nH]c2c1`, the entry is “inactive”.
Regarding `O=C(Nc1cnn(Cc2ccc(Cl)cc2Cl)c1)c1noc2c1CCCC2`, the call was inactive.
For `CC(=O)c1c(N2CCN(C(=O)C3CCCO3)CC2)nc(=S)n(-c2ccccc2)c1C` (stereo not given), the compound was classed as inactive.
Consider `Nc1ccccc1NC1=CC(=O)CC(c2ccco2)C1` (stereo not given), for which the outcome was inactive.
The entry for `CCOC(=O)C1=NNC2(c3ccc(Cl)cc3)C(=O)N(c3cc(C)cc(C)c3)C(=O)C12` (stereo not given) is “inactive”; for `NC1=NC(=Nc2ccc(Cl)cc2)c2ccccc21` it is “inactive”.
The entry for `C=CCNCC#CCOc1ccc(OC)cc1` is “inactive”.
On to `O=C1NC2=C(CCc3ccccc32)C(c2ccc(Br)cc2)N1` (stereo not given), for which the outcome was inactive.
Turning to `Cc1nc(C(=O)Nc2ccc(Cl)cc2)nn1-c1ccc([N+](=O)[O-])cc1`, the call was inactive.
Consider `O=c1[nH]c2cc3c(cc2cc1CN(CCc1ccccc1)Cc1nnnn1CC1CCCO1)OCO3` (stereo not given), for which the call was inactive.
As to `Cc1cc(-c2csc(NC(=O)c3ccc(S(=O)(=O)N(C)C)cc3)n2)c(C)n1-c1ccccc1`, the compound was called inactive.
The entry for `Cc1cc(C(=O)NCc2ccco2)no1` is “inactive”; for `COc1ccc(-c2cc(-c3ccc(OC)c(OC)c3)n[nH]2)c(O)c1` it is “inactive”; for `COCCNC(=O)c1ccccc1NS(=O)(=O)c1ccc(Br)s1` it is “inactive”.
The entry for `Cc1cccn2cc(CSc3nnc(Nc4ccc(C(C)C)cc4)s3)nc12` is “inactive”.
In the case of `CCC(CC)C(=O)N1c2ccc(F)cc2CCC1C` (stereo not given), the result was inactive.
As for `CC1(C)CC(=O)C2=C(C1)N(Cc1ccccc1)C(=O)C2(O)C(F)(F)F` (stereo not given), the entry is “inactive”; as for `COc1ccc(CNc2nc3c(c(=O)[nH]c(=O)n3C)n2CCCc2ccccc2)cc1`, “inactive”.
Consider `COC(=O)c1cc(C#N)c(Oc2cccc(C)c2C)nc1C`, for which the call was inactive.
As for `COC(=O)CN1C(c2ccc(OC)cc2)=Nc2ccc(Cl)cc2C1c1ccccc1` (stereo not given), the entry is “inactive”; as for `CCCCn1c(O)c(C(CC)=Nc2ccc3c(c2)CCC3)c(=O)[nH]c1=O`, “inactive”.
The entry for `Cc1ccc(C(=O)N2CC3(C(C)C)CN(C(=O)c4ccc(C)cc4)CC(C(C)C)(C2)C3=O)cc1` is “inactive”; for `Cc1ccc(C(=O)C(OC(=O)COc2ccccc2C)c2ccccc2)cc1` (stereo not given) it is “inactive”.
As for `Cc1cc(C)c(NC(=O)COc2ccccc2C(=O)Nc2ccc3c(c2)oc2ccccc23)c(C)c1`, the entry is “inactive”.
As for `CC1(C)CC(=O)C=C(Nc2ccccc2NC(=O)c2cnccn2)C1`, the result was inactive.
Consider `COc1cc(C2NC(=O)NC(c3ccccc3)=C2C(C)=O)ccc1OCC(=O)O` (stereo not given), for which the compound was classed as inactive.
With `Cc1ccc(C(=O)c2ccccc2C(=O)O)c(O)c1`, the outcome was inactive.
Turning to `Cc1c(/C=C/C(=O)c2ccccc2)cnn1C`, the call was inactive.
With `COc1cccc(OC)c1C(=O)NC(=S)Nc1cc(-c2nc3ccccc3[nH]2)ccc1Cl`, the outcome was inactive.
As for `Cc1cc(C=O)c(C)n1-c1ccc(Oc2ccc([N+](=O)[O-])cn2)cc1`, the entry is “inactive”; as for `CCCn1c(SCC(=O)NCCc2ccccc2)nnc1-c1cccnc1`, “inactive”.
Regarding `O=[N+]([O-])c1ccc(N2CCN(CCOc3nonc3-c3ccccc3)CC2)c(Cl)c1`, the compound was classed as inactive.
Turning to `Cc1ccc(S(=O)(=O)c2c(N)n(NC(=O)c3ccco3)c3nc4ccccc4nc23)cc1`, the compound was called inactive.
Turning to `Cc1c(Cl)cccc1NC(=O)CSc1ncnc2c1cnn2CCc1ccccc1`, the call was inactive.
Turning to `Cc1cccc(NC(=S)NC(NC(=O)c2ccco2)C(Cl)(Cl)Cl)c1` (stereo not given), the compound was classed as inactive.
The entry for `CN(C)CCOC(=O)Cc1ccc(Cl)cc1` is “inactive”; for `O=C(CN1C(=O)c2ccccc2C1=O)N1CCN(c2ccccn2)CC1` it is “inactive”; for `COC(=O)c1ccccc1Oc1cnc2ccccc2n1` it is “inactive”.
Turning to `Brc1ccc(NC2=Nc3ccccc3CC2)cc1`, the result was inactive.
As for `COc1ccc(N(CC(=O)Nc2ccccc2SC)S(C)(=O)=O)cc1OC`, the entry is “inactive”.
In the case of `Cc1ccccc1CS(=O)(=O)c1snnc1C`, the result was inactive.
As for `CC(=O)Nc1ccc(NS(=O)(=O)c2ccc3c(c2)n(C)c(=O)n3C)cc1`, the entry is “inactive”; as for `CCOc1ccc(-c2nnc(SCc3nnc(-c4ccccc4)o3)n2-c2ccccc2F)cc1`, “inactive”.
For `COc1ccc(/C=C/C(=O)NCCc2nc3ccccc3[nH]2)cc1`, the compound was classed as inactive.
In the case of `CCOc1cc(/C=C2/NC(=O)N(CC(=O)Nc3cccc(C)c3)C2=O)ccc1OC`, the call was inactive.
On to `O=C(c1cccnc1Nc1ccc2c(c1)CCC2)N1CCOCC1`, for which the call was inactive.
The entry for `Cc1cc(C)cc(NC(=O)CSc2nc3c(c(=O)[nH]2)CN(Cc2ccc(F)cc2)CC3)c1` is “inactive”; for `O=C(c1cc2ncc(Br)cn2n1)N1CCOCC1` it is “inactive”; for `O=[N+]([O-])c1ccccc1CNc1ccc(F)c(Cl)c1` it is “inactive”.
The entry for `Nc1nnc(SCCOc2ccc(Br)cc2)s1` is “inactive”; for `O=S(=O)(NCc1ccccc1)c1cccc(S(=O)(=O)N2CCOCC2)c1` it is “inactive”; for `COc1ccc(Cl)cc1Nc1nc(-c2sc(NC(=O)c3ccco3)nc2C)cs1` it is “inactive”.
On to `O=C(/C=C/c1ccccc1)N1CCN(c2c(Cl)cccc2[N+](=O)[O-])CC1`, for which the result was inactive.
The entry for `CCCCOC(=O)CCNc1n[nH]c(=O)[nH]c1=O` is “inactive”.
The entry for `CN1CCN(S(=O)(=O)c2ccc(N)cc2)CC1` is “inactive”; for `O=C(NCc1ccccn1)Nc1cccc(Cl)c1` it is “inactive”.
The entry for `Cn1c(N)c(C(=O)COC(=O)C2CCCCC2)c(=O)n(C)c1=O` is “inactive”; for `CC(C)CNC(=O)c1ccc(COc2ccc(Cl)cc2Cl)o1` it is “inactive”.
For the compound `C#CCOc1ccc(Cl)cc1/C=N/O`, the call was inactive.
Take `CCCCN(C(=O)NC(=O)Nc1nc2ccc(OC)cc2s1)S(C)(=O)=O`: the compound was called inactive.
In the case of `Cc1ccc2nc(SCC(=O)c3c(C)[nH]c4ccccc34)[nH]c2c1`, the result was inactive.
`CN(CCO)Cc1csc2ccc(Br)cc12`: the call was inactive.
As for `CCNC(=O)NC1(C(=O)Nc2ccc3c(c2)OCCO3)CCCCC1`, the entry is “inactive”; as for `CC1=CC(C)(C)n2c(O)c(C3=NC(=S)NC3=O)c3cc(OC(=O)c4cccc5ccccc45)cc1c32`, “inactive”.
